This is an account of results in the supplement of paper PMC9950053.

Structures can show the parent of a compound that is named as a salt.

In this test the test system is Danio rerio larvae (5 dpf). In words: habituation (activity change first vs second 5 min of 1-s interval sound, period 17) minus DMSO control (percentage points); higher = larger habituation measure than DMSO larvae. Particulars: 10 µM; exposure time: 3 h pre-incubation + 3 h imaging. On the procedure:
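Wild-type 5 dpf zebrafish larvae (n=48 per drug, 96-well plates, 28.5 °C) were exposed to Tocris FDA-approved library compounds at 10 µM (0.1% DMSO) for 3 h before and 3 h during imaging. Images were taken every 6 s during visual and acoustic stimuli, and larvae were tracked with Z-LaP Tracker. Each measure is the treated-group mean minus the DMSO control mean (n=844), in percentage points. This mapping covers compounds with 5-character plate codes.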
As to `COc1ccc(C(CN(C)C)C2(O)CCCCC2)cc1` (stereo unspecified) [Venlafaxine hydrochloride], the habituation was -5.52.
